# Screening data (PubChem BioAssay)
# Only some compounds are listed: those with a hit (about 11% of all), similar ones and a draw of the others.
# ALDH1A1 block = qHTS Assay for Inhibitors of Aldehyde Dehydrogenase 1 (ALDH1A1); Aldehyde dehydrogenase 1A1 (Homo sapiens), P00352; Purified ALDH1A1, NADH fluorescence, propionaldehyde substrate; Potency, µM (top dose mostly 75.3 µM), usual class: inhibitors; 220,000 tested, 7.3% active; AID 1030, 2008
# Target sequence (P00352 whole entry, looked up): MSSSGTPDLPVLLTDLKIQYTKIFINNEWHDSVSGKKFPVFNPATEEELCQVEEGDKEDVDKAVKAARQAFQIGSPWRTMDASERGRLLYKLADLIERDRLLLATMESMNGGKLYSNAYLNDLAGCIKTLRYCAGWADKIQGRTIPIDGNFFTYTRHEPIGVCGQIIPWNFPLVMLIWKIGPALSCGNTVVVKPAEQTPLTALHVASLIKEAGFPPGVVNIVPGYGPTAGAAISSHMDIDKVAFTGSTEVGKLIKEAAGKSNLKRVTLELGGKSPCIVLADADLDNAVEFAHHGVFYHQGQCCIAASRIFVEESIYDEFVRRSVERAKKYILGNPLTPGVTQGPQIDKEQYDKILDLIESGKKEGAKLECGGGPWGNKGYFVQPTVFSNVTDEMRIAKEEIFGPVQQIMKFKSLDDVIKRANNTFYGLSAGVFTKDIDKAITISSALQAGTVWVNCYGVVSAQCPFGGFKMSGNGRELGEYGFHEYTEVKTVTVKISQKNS
# HPGD inh = qHTS Assay for Inhibitors of HPGD (15-Hydroxyprostaglandin Dehydrogenase) | purified HPGD, NADH fluorescence kinetic, PGE2 substrate | 15-hydroxyprostaglandin dehydrogenase [NAD(+)] (Homo sapiens), P15428 | 150,000 tested, 4.3% active | AID 894, 2007 | Potency, µM, hits mostly inhibitors
#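 20 nM HPGD preincubated 15 min at room temperature with compound in 50 mM Tris-HCl pH 8, 0.01% Tween 20. Started with 1 mM NAD+ and 30 uM prostaglandin E2; NADH fluorescence (360/450 nm) read 5 times over 30-s intervals, last minus first.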
# PNC inhibitor = High Content Assay for Compounds that inhibit the Assembly of the Perinucleolar Compartment. PC3M PTB-GFP, PNC prevalence imaging, 16 h; hits give low values. activity change (PNC), negative = inhibition, % at 10 µM. 140,000 tested, 3.1% active. AID 2417, 2010;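 active = readout at or below -70, meaning at least 70% loss of cells showing the perinucleolar compartment, a nuclear body marking cancer cells; inconclusive = readout between -30 and a set limit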
#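 PC3M cells stably expressing PTB-GFP, 750–1000 cells/well, treated 16 h at 37 °C with compound (23 nl of library stock), in duplicate. After paraformaldehyde fixation and Hoechst stain, imaged at 20x; PNC prevalence scored by image analysis.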
# Numbers stand for hits; 0 = inactive; ? = inconclusive; - = no result given; [ ] = remark or other dose. Unless noted, calls follow the shape of the dose curve; as a rule, active = well fitted inhibition curve with a large enough effect (not every such curve was filed as active); inconclusive = small, poorly fitted or top-dose-only effect, or another doubt; inactive = no such curve, though single readings can be large or run the other way.
SMILES,ALDH1A1 block,HPGD inh,PNC inhibitor
Cc1ccc(NC(=O)COc2ccc(Br)cn2)cc1,0,-,-
COc1cc(/C=N/N2C(=O)c3ccccc3C2=O)ccc1O,?,0,0
O=c1nc(/C=C/c2ccc(-c3ccc(F)cc3)o2)cc(C(F)(F)F)[nH]1,0,?,0
CNC(=O)C1CCN(C(=O)c2ccc(-c3ccccc3)cc2)CC1,?,0,0
CCN(CC)C(=O)Cn1cc(C(=O)C2CC2)c2ccccc21,0,-,-
CCn1cc(C(=O)OCC(=O)Nc2c(C)cccc2C)c(=O)c2ccc(C)nc21,0,-,-
O=[N+]([O-])c1ccc(CSc2ncnc3c2ncn3C2OC(CO)C(O)C2O)cc1 (centres undefined),0,-,-
CCN(CC)S(=O)(=O)c1ccc(NC(=O)COC(=O)CCc2cc(OC)c(OC)c(OC)c2)cc1,2.5µM,0,0
Cc1occc1C(=O)Nc1sc2c(c1C(N)=O)CCCCC2,?,0,0
CNC(=O)c1cc(C(=O)c2c(Cl)cccc2Cl)c[nH]1,0,-,-
C=CCn1c(C(c2ccccc2)c2ccccc2)n[nH]c1=S,0,25µM,0
Cc1ccc([N+](=O)[O-])cc1NC(=S)NC(=O)c1cccs1,?,0,?
O=C(O)Cn1nc(-c2ccccc2)oc1=O,0,0,0
CCCc1ccc(C(=O)CCC(=O)O)cc1,0,0,-96
CCOC(=O)c1sc(NC(C)=O)nc1C,?,?,0
COc1ccc(S(=O)(=O)Nc2nnc(C)s2)cc1,?,32µM,0
CC(=O)c1ccc2c3c(ccc(O)c13)CC2,?,14µM,?
COc1ccc(-c2cn(-c3ccc(OC)cc3)c3[n+]2-c2ccccc2CC3)cc1,?,0,-96
O=C(N/N=C/C=C\c1ccco1)c1cccs1,28.2µM,-,-
Cc1ccc(Cn2nnc3c(=O)[nH]c(C4CCN(S(=O)(=O)c5ccc(C)cc5)CC4)nc32)cc1,0,0,0
O=C(O)[C@@H]1[C@@H]2C[C@H]3c4[nH]c5ccccc5c4CCN3C[C@@H]2CC[C@@H]1O,0,0,-
Cn1cc(Cl)c(C(=O)NC2CCCCCC2)n1,0,0,0
COC(=O)N1CCC[C@@]2(CCN(C(=O)Nc3cccc(F)c3)C2)C1,0,0,-
CCNC(=S)N/N=C1\CCCCc2ccccc21,?,0,0
Cc1ccc2c(c1)N(CC(=O)NCc1ccco1)C(=O)CO2,0,0,?
SMILES,ALDH1A1 block,HPGD inh,PNC inhibitor
C=CCn1c2ccccc2c2nnc(SCC(=O)NC(C(=O)OC)C(C)C)nc21 (centres undefined),20µM,20µM,0
CCn1c(=O)c2c(cnn2C)c2ccccc21,0,32µM,0
Cc1nc(C)c(C(=O)C2=C(O)C(=O)N(CCN(C)C)C2c2ccccc2)s1 (centres undefined),0,0,?
CCC(=O)c1ccc(N2CCN(C(=O)COc3ccccc3F)CC2)c(F)c1,0,-,-
COc1ccccc1CN1CCC2(CC1)CCN(C(=O)c1ccncc1)CC2,0,0,-
Cc1ccc(O)c(NC2=C(Cl)C(=O)N(Cc3ccccc3)C2=O)c1,2.82µM,-,-
Nc1ncnc2nc(N3CCN(CCO)CC3)[nH]c12,0[13.5 µM],0,-
O=S(=O)(c1ccc(Cl)cc1Cl)n1ccc2cccnc21,0,-,-
COc1cccc2c(=O)c(C(=O)NCc3cccs3)c[nH]c12,?,?,0
CCOC(=O)c1cc(-c2ccccc2)sc1NC(=O)C(C)OC(=O)c1cccnc1Cl (centres undefined),0,0,0
O=[N+]([O-])c1cc(Br)c(O)c(/C=N/Nc2nnnn2-c2cccc3ccccc23)c1,18µM,?,0
OCC1(Cc2cccc(Cl)c2)CCCN(Cc2cnn(-c3ccccc3)c2)C1 (centres undefined),0,-,-
CCNC(=S)N/N=C(\C)c1ccc(N2CCOCC2)cc1,?,0,0
Cc1c(C(=O)O)sc(=S)n1-c1ccccc1,0,-,?
Cc1ccc(-n2c(N)c(C(=O)N3CCOCC3)sc2=S)cc1,3.16µM,10µM,-126.4
CNC(=O)[C@@]1(C)C=C[C@@H](Cc2ccccc2)N1C(C)=O,0,0,-
C[C@@H]1C[C@](C)(C(=O)c2ccc3c(c2)OCO3)C=C1c1ccc2c(c1)OCO2,0,0,-
COc1ccc(NC(=O)N2CCc3nc(-c4ccc(OC)cc4C)c4c(c3C2)CO[C@@H](c2ccccc2)C4)cc1,3.98µM,0,-
O=C(COc1ccc(-c2ccccc2)cc1)N1CCCC1,13µM,-,-
N=C(N)SCCN1CCCCC1,?,0,-
CC(C)=CCC/C(C)=C/COc1c2occc2cc2ccc(=O)oc12,8.9µM,?,-
Cc1ccc(-n2c(Cc3cccn3C)nnc2SCC(=O)Nc2ccc3c(c2)OCO3)cc1,?,0,0
Cc1onc(-c2ccccc2Cl)c1C(=O)N[C@H]1C(=O)N2[C@H]1SC(C)(C)[C@H]2C(=O)O,0,0,-
CCN(CC)S(=O)(=O)c1ccc(N2CCOCC2)c(NS(=O)(=O)c2cc(C(C)(C)C)ccc2C)c1,14.1µM,0,?
CCN(CC)S(=O)(=O)c1ccc(N2CCOCC2)c(NC(=O)c2cccc(C#N)c2)c1,0,-,-
SMILES,ALDH1A1 block,HPGD inh,PNC inhibitor
Cc1cc(Cl)cc(Cl)c1OCC(=O)NCc1ccco1,?,25.1µM,0
CCCOC(=O)/C(=C\c1ccc([N+](=O)[O-])o1)NC(=O)c1ccccc1,0,0,0
CCOC(=O)C1(CC2CC2)CCN(Cc2cnc(-c3ccc(OC)cc3)nc2)CC1,0,-,-
CC(NC(=O)COC(=O)C1CSC2(C)CCC(=O)N12)C12CC3CC(CC(C3)C1)C2 (centres undefined),4.5µM,-,-
CCOC(=O)c1cccc(NC(=O)CSc2nnc(-c3ccoc3C)n2CCOC)c1,20µM,0,?
CCOC(=O)c1c(C)[nH]c(C(=O)OCC(=O)Nc2cc(C)ccc2OC)c1C,0,0,0
CCOC(=O)N=Nc1c(O)n(Cc2ccccc2)c2ccccc12,8.9µM,-,-
O=C1[C@H]2[C@H]3[C@H](O)[C@H](O)C/C(=N/OC[C@@H](O)COCc4ccco4)[C@@H]3CC[C@@H]2C(=O)N1c1cccc(Oc2ccccc2)c1,0[13.5 µM],-,-
O=C1C=C(O)c2ccccc2C1=O,16µM,?,-
Cc1ccccc1C(=O)NC(=S)Nc1ccc(Oc2ccc(Cl)cc2)cc1,?,0,0
